We go through 19 compounds from PubChem BioAssay (NCI).

Some test systems named below: T-47D breast; MDA-MB-435 melanoma; SW-620 colon; MCF7 breast; HCT-116 colon; KM12 colon; HCC-2998 colon; BT-549 breast.
Holding throughout (test): NCI-60 one-dose screen, 48 h (100 = growth as untreated, 0 = no growth, -100 = all killed)
What all share (conditions): 10 µM unless noted

About 83,000 compounds went through this panel and 20% of them were active in at least one assay; those are over-represented in the sample as a whole.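 Cells were grown in 96-well plates and exposed to the test compound at a single concentration for 48 hours; results are reported as percent growth, with values below 10 considered active.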 A number with no mark means an inactive call. Active and inactive are the calls of the source.

For the compound `COc1ccc(-c2cc(-c3ccc(OC)c(OC)c3)nc(SCCCCCC(=O)NO)n2)cc1`, the growth is -1.6% (active) in the assay on T-47D breast; 40.7% in the assay on MDA-MB-435 melanoma; 32.8% in the assay on SW-620 colon; 54.4% in the assay on MCF7 breast; 14.6% with HCT-116 colon; 63.9% with KM12 colon.
For `Cc1ccc(S(=O)(=O)N/N=C2\CC3CCC2(C)C3(C)C)cc1` (stereo not drawn), the growth in the assay on T-47D breast is 105%; in the assay with MDA-MB-435 melanoma, 103%; in the assay on SW-620 colon, 99.3%; in the assay with HCT-116 colon it was 104%; in the assay with HCC-2998 colon, 748%; in the assay with KM12 colon, 95.4%.
Turning to `COc1ccc(C(=O)CCC(=O)O)cc1`, the growth in the assay on T-47D breast is 33.9%; in the assay with MDA-MB-435 melanoma it was 107%; in the assay with SW-620 colon it was 84.5%; in the assay on MCF7 breast, 21.2%; in the assay with HCT-116 colon, 7.77% (active); in the assay on KM12 colon, 103%.
As to `CCCC(NC(=O)OCc1ccccc1)C(=O)O` (stereo not drawn), the growth with T-47D breast is 99.6%; with MDA-MB-435 melanoma, 109%; with SW-620 colon it was 97.9%; in the assay on MCF7 breast, 96%; in the assay on HCT-116 colon, 98.1%; with KM12 colon it was 109%.
For the compound `CC(C)CCSC1=CC(=O)c2ccccc2C1=O`, the growth was -41.4% (active) in the assay on T-47D breast; 63.8% with MDA-MB-435 melanoma; -16.7% (active) in the assay on SW-620 colon; 42.5% in the assay on MCF7 breast; -100% (active) with HCT-116 colon; 92.1% in the assay with KM12 colon.
Consider `COc1ccc(-c2cc(-c3ccccc3)nc(SCCCCCC(=O)NO)n2)cc1`, for which the growth with T-47D breast was 22.7%; in the assay on MDA-MB-435 melanoma, 37.5%; in the assay on SW-620 colon it was 29.7%; in the assay with MCF7 breast, 49.8%; with HCT-116 colon it was 21.6%; with HCC-2998 colon, 78.8%. The growth with KM12 colon is 70.8%.
Take `CCOc1cc(/C=N\NC(=O)N/N=C/c2ccc(O)c(OCC)c2)ccc1O`: the growth in the assay on T-47D breast was 29.5%; in the assay with MDA-MB-435 melanoma, -14.6% (active); with SW-620 colon, 20.9%; in the assay on MCF7 breast it was 17.4%; in the assay on HCT-116 colon, 24.8%; in the assay on HCC-2998 colon, 41%. The growth in the assay on KM12 colon was 21.2%.
Regarding `Cc1ccc(S(=O)(=O)Oc2ccc(Br)cc2Br)cc1`, the growth in the assay with T-47D breast was 70.7%; with MDA-MB-435 melanoma it was -46% (active); in the assay with SW-620 colon, 58.6%; with MCF7 breast, 75.7%; in the assay on HCT-116 colon, 49.3%; with HCC-2998 colon it was 78.3%. Further, in the assay with KM12 colon, the growth is 45.9%.
As for `O=C(O)c1ccccc1C(F)(F)F`, the growth with T-47D breast was 76.5%; in the assay on MDA-MB-435 melanoma it was 107%; in the assay on SW-620 colon, 98.7%; with MCF7 breast, 92.8%; with HCT-116 colon, 91.2%; with KM12 colon it was 96.3%.
`O=C(CCCCCCSc1nc(-c2ccc(Cl)cc2)cc(-c2ccc(Cl)cc2)n1)NO`: the growth in the assay with T-47D breast is 13.2%; in the assay on MDA-MB-435 melanoma, 43.5%; with SW-620 colon it was 35.8%; with HCT-116 colon, 18.4%; in the assay with HCC-2998 colon, 78.7%; in the assay with KM12 colon it was 47.4%.
For `COc1cc2c(c(OC)c1)C1c3cc(OC)ccc3NC(=O)N1CC2` (stereo not drawn), the growth in the assay with T-47D breast is 88.7%; in the assay with MDA-MB-435 melanoma, 9.36% (active); in the assay on SW-620 colon, 49.4%; with MCF7 breast, 58.3%; in the assay on HCT-116 colon, 65.2%; in the assay on HCC-2998 colon it was 94%. Besides, the growth in the assay with KM12 colon was 49.4%.
`CN(C)Cc1ccc[nH]1`: the growth with T-47D breast is 83.5%; in the assay with MDA-MB-435 melanoma, 110%; in the assay with SW-620 colon it was 94.6%; with MCF7 breast it was 97.9%; in the assay on HCT-116 colon, 77.5%; with KM12 colon it was 108%.
For the compound `Cc1cc(C)c(-c2cc(O)c(-c3c(C)cc(C)cc3C)cc2O)c(C)c1`, the growth in the assay with T-47D breast is 43%; with MDA-MB-435 melanoma, 2.34% (active); in the assay on SW-620 colon it was 26.2%; in the assay on MCF7 breast, 21.7%; with HCT-116 colon, 22.6%; with KM12 colon it was 23.9%.
For the compound `COc1ccc2c(c1)C(C)Cc1c(Cl)nc(C)nc1N2C` (stereo not drawn), the growth in the assay on T-47D breast is 39.6%; with MDA-MB-435 melanoma, -20.5% (active); with SW-620 colon, 24.8%; in the assay with MCF7 breast it was 19.7%; with HCT-116 colon it was 12.2%; in the assay with HCC-2998 colon, 30.3%. Further, in the assay on KM12 colon, the growth is 21%.
As for `COc1cc2c(cc1OC(C)=O)C(=O)CCCC2`, the growth was 101% in the assay with T-47D breast; 102% in the assay on MDA-MB-435 melanoma; 95.8% in the assay with SW-620 colon; 92.3% in the assay on MCF7 breast; 82.6% in the assay on HCT-116 colon; -10.1% (active) in the assay on HCC-2998 colon. In addition, the growth in the assay with KM12 colon was 106%.
For the compound `O=C1COCCN1c1ccc(NCc2cn(Cc3ccccc3)c3ccccc23)cc1`, the growth was 44.9% in the assay on T-47D breast; 97.9% in the assay on MDA-MB-435 melanoma; 84.9% with SW-620 colon; 63.9% with MCF7 breast; 62.9% in the assay on HCT-116 colon; 105% with HCC-2998 colon. In addition, the growth in the assay on KM12 colon is 104%.
Turning to `Cn1cc(-c2noc(-c3cn(C)c4ncc(F)cc34)n2)c2cc(Br)ccc21`, the growth was 25.2% with T-47D breast; 72.3% in the assay on MDA-MB-435 melanoma; 57.3% in the assay on SW-620 colon; 51.8% in the assay with MCF7 breast; 32.7% with HCT-116 colon; 107% with HCC-2998 colon. For the same compound, the growth in the assay with KM12 colon was 58.1%.
For `CSc1nc(=S)c2nc(SC)n(-c3ccccc3)c2[nH]1`, the growth with BT-549 breast was 104%; in the assay on MDA-MB-435 melanoma it was 103%; with SW-620 colon it was 97.1%; in the assay on MCF7 breast it was 90.7%; in the assay on HCT-116 colon it was 93.1%; in the assay with HCC-2998 colon, 115%.
On to `CC1=CC[C@@H]2C(C)(C)C(=O)CC[C@@]2(C)[C@@H]1COc1ccc2ccc(=O)oc2c1`, for which the growth with BT-549 breast was 55.9%; in the assay with MDA-MB-435 melanoma, 80.5%; with SW-620 colon it was 101%; with MCF7 breast it was 87.8%; with HCT-116 colon, 79.5%; in the assay with HCC-2998 colon, 83.6%. In addition, the growth in the assay on KM12 colon is 63%.
